Laboratory results from PubChem BioAssay (NCI).
Compounds without any hit were thinned out: in the full panel of roughly 79,000, 15% have a hit. Values without a mark were called inactive. Active and inactive are the calls of the source. Cut-off read from the data, not from the text of the source: active = growth inhibition above about 70%; inactive = the rest. Where a SMILES comes first, the peptide text is derived from it. The star is where a group is joined. Trt = c1ccc(C(c2ccccc2)(c2ccccc2)*)cc1; Cbz = O=C(OCc1ccccc1)*; Boc = CC(C)(C)OC(=O)*; OBn = c1ccc(CO*)cc1; Bn = c1ccc(C*)cc1

What was measured:
[1] = NCI Yeast Anticancer Drug Screen. Data for the rad50 strain (AID 155);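 note: 0% = growth of vehicle-only cultures of the same strain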; conditions: S. cerevisiae rad50 strain growth inhibition; at 50.0 µM; stronger effect = higher value
Outline: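 Growth of the mutant yeast was measured after compound exposure and referenced to vehicle-treated cultures.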

[2] = NCI Yeast Anticancer Drug Screen. Data for the mec2-1 strain (AID 157); conditions: S. cerevisiae mec2-1 strain, at 50.0 µM, stronger effect = higher value
Outline: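 mec2-1 yeast strain, carrying an alteration in DNA damage repair or cell cycle control, was exposed to compounds; growth inhibition was measured relative to vehicle-treated controls.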

[3] = NCI Yeast Anticancer Drug Screen. Data for the sgs1 mgt1 strain (AID 161);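 note: 0% = growth of cultures given vehicle only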; conditions: S. cerevisiae sgs1 mgt1 strain, at 50.0 µM, stronger effect = higher value
Outline: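 Compounds are added to genetically altered yeast, and growth is compared with cultures given vehicle alone to give percent inhibition.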

[4] = NCI Yeast Anticancer Drug Screen. Data for the cln2 rad14 strain (AID 165);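 note: 0% = growth equal to vehicle treated cultures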; conditions: S. cerevisiae cln2 rad14 strain, at 50.0 µM, stronger effect = higher value
Outline: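 Yeast carrying cln2 and rad14 alterations (cell cycle control and DNA damage repair) were exposed to compounds. Growth inhibition was measured against vehicle-treated controls.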

[5] = NCI Yeast Anticancer Drug Screen. Data for the bub3 strain (AID 167); conditions: S. cerevisiae bub3 mutant strain, at 50.0 µM, stronger effect = higher value
Outline: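 Whole-cell yeast assay. The mutant strain was incubated with compounds, and growth inhibition was determined by comparison with vehicle-treated cells.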

[6] = NCI Yeast Anticancer Drug Screen. Data for the mlh1 rad18 strain (AID 175); conditions: S. cerevisiae mlh1 rad18 strain growth inhibition; at 50.0 µM; stronger effect = higher value
Outline: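 Growth inhibition of the yeast strain was measured after compound exposure and expressed relative to vehicle-treated controls. The strain carries defined defects in DNA damage repair.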

| SMILES | growth inhibition [1] | growth inhibition [2] | growth inhibition [3] | growth inhibition [4] | growth inhibition [5] | growth inhibition [6] |
| --- | --- | --- | --- | --- | --- | --- |
| CC1(C)CC(=O)C(N=Nc2ccccc2)=C(O)C1 | 0.7% | 2.3% | -2.55% | -49.4% | 24.2% | -0.75% |
| COc1ccc2c3c([nH]c2c1)C1CC2C(CC(O)C(OC)C2C(=O)O)CN1CC3 (stereo not given) | -6.35% | -23.7% | -1.75% | 15.2% | 0.15% | -4.9% |
| COc1ccc(CCNC(=O)CCC2CCN(CCc3ccc(OC)c(OC)c3)CC2)cc1OC | 16.2% | -2.05% | 1.65% | 22.4% | -1.5% | 3.6% |
| Cc1cccc(C)c1N1C(=O)C2c3[nH]c4ccccc4c3C3CCC(C(C)(C)C)CC3C2C1=O (stereo not given) | 37.7% | 11.4% | 28.2% | 1.8% | 3.4% | 18.1% |
| CC1C(C)C1(c1ccccc1)C(C)(C)O (stereo not given) | 8.55% | 1.1% | 1.3% | 16.9% | -24.1% | -3.45% |
| CC(C)CC(NC(=O)C(CCC(=O)OCc1ccccc1)NC(=O)OC(C)(C)C)C(=O)NC(COCc1ccccc1)C(=O)NC(Cc1ccccc1)C(=O)O (stereo not given) (Boc-E(OBn)LS(Bn)F-OH; configuration not given here) | -6.65% | -4.8% | -8.05% | 6% | 13.3% | -10.8% |
| OC1c2ccccc2OC2(N3CCCC3)CCCCC12 (stereo not given) | -5.6% | -29.9% | -13.2% | -15.7% | -26.4% | 1.2% |
| C[CH2][Sn]([CH2]C)([O]C(=O)c1ccc2c(c1)OC(C)(C)O2)[O]C(=O)c1ccc2c(c1)OC(C)(C)O2 | 51.3% | 52.1% | 4.7% | 41.4% | 14% | -2.7% |
| O/N=C(/C(=N\O)c1ccco1)c1ccco1 | -26.1% | -46.5% | -13.8% | 2.45% | -24.1% | -8.3% |
| COc1cc(C2OC[C@@H]3C(=O)OC[C@H]23)cc(O)c1OC (stereo not given in full) | 3.35% | -1.6% | -33.1% | -13.3% | -38.8% | -23.7% |
| C=C(C)CC1CN2CCc3cc(OC)c(OC)cc3C2CC1=O (stereo not given) | 25.3% | 6.85% | 24.8% | 18.8% | 43.6% | 26.6% |
| O=Cc1ccc(/C=C/C(=O)O)cc1 | -1.55% | -10.1% | -4.85% | 5.9% | -8.55% | 1.1% |
| COC(=O)CC/C=N/NC(N)=O | 10.2% | 4.5% | 7.7% | -17.8% | 2.35% | -4.05% |
| Cc1nc2nnc(N)n2nc1C | 10.1% | -6.15% | 3.75% | -22% | 8.45% | 4.05% |
| O=C(Nc1cccc([N+](=O)[O-])c1)N1CCCC1 | -7.1% | -16.4% | -7.75% | -3.9% | -7.5% | -20.6% |
| O=C(NC1C=Nc2ccc(Cl)cc2NC1=O)c1ccc(Cl)cc1 (stereo not given) | 18% | 20.9% | 31.4% | 23.6% | 6.95% | 31.6% |
| COc1ccc(/C=C(\C(C)=O)C(=O)Nc2ccccc2)cc1 | 21.1% | 16.4% | 22.2% | 39.1% | 6.2% | 25.4% |
| CCCCCCCC/C=C\CCCCCCCCCCCC(=O)O | -5.7% | 5.75% | 0.4% | -46% | -17% | -6.25% |
| S=C=NCCCCCCCCCCCCN=C=S | 94.4% (active) | 89.5% (active) | 94.2% (active) | 58.5% | 89.7% (active) | 94.7% (active) |
| CCCCn1c2nc3ccccc3c-2nc2cc(OC)c(OC)cc21 | 26.1% | 15.3% | 14.6% | 5.5% | 12.2% | 35.1% |

| SMILES | growth inhibition [1] | growth inhibition [2] | growth inhibition [3] | growth inhibition [4] | growth inhibition [5] | growth inhibition [6] |
| --- | --- | --- | --- | --- | --- | --- |
| NC(CC1C(=O)Nc2ccccc21)C(=O)O (stereo not given) | -32.5% | -14.9% | -11.3% | -60.6% | -0.8% | -8.9% |
| Nc1nc2nc(C(=O)O)c(=S)[nH]c2c(=O)[nH]1 | 11.1% | 3.8% | 1.9% | -10.9% | 7.6% | -8.25% |
| O=C(NCCCl)Nc1[nH]c(=O)ncc1I | -6.55% | -6.7% | 1.1% | -10.3% | -8.75% | -7.95% |
| CN(C)CCCNc1ccnc2cc([N+](=O)[O-])ccc12 | 10.2% | 3.3% | 4.4% | -4.1% | -1.3% | -17.1% |
| Cc1ccc(S(=O)(=O)OCC2OC(C)(C)OC2COS(=O)(=O)c2ccc(C)cc2)cc1 (stereo not given) | 25% | -5.65% | 6.7% | -38.6% | 6.2% | 10.3% |
| Clc1ccc2c(NCCCCN=Cc3ccccc3)ccnc2c1 | -9.55% | -27.2% | -14% | -10.4% | 15.3% | -12.7% |
| O=C1CN2C(c3ccccc3)=NN(c3ccc([N+](=O)[O-])cc3)C2(c2ccccc2)c2cc(Cl)ccc2N1CC1CC1 (stereo not given) | 25.6% | -10.9% | -7.4% | 20.9% | 11.2% | 23.4% |
| CC(C)(C)OC(=O)CC(c1ccccc1)c1ccccc1 | -11.5% | -9.4% | -8.7% | -41.5% | 49.1% | -21.9% |
| CN(C)CCSCC(=O)N1c2ccccc2Sc2ccc(Cl)cc21 | -5.25% | -7.45% | -2.9% | 17.6% | 7.95% | -0.5% |
| N=C(N)N1CCC(N2CCOCC2)CC1 | 14.7% | -18.4% | -12.6% | -24.4% | 4.75% | -52.5% |
| C/C(=N\NC(=O)CCCCC(=O)N/N=C(\C)c1ccc(C)cc1)c1ccc(C)cc1 | -3.65% | -11.3% | 10.4% | -45.7% | -1.9% | -2.7% |
| CCc1ccc(/C=C/C(=O)C(C)CN(C)C)cc1 (stereo not given) | -4.9% | 26.1% | -2.3% | 22.1% | 13.9% | 9.85% |
| N#Cc1cc([N+](=O)[O-])ccc1NC(=O)C(=O)C(C(=O)/C=C/c1ccccc1)C1OC(=O)c2ccccc21 (stereo not given) | -1.05% | -15.9% | -41.2% | 5.55% | -15.2% | 8.95% |
| Cn1cnc2cc(NCCO)c([N+](=O)[O-])cc2c1=O | 11.1% | 18.9% | 4.5% | 11.4% | 24.4% | 24.3% |
| CSc1nc2c(c(=O)n1C)N=C(c1ccc(Cl)cc1)CC(c1ccccc1)N2 (stereo not given) | 16% | 3.25% | -5.6% | 11.4% | -11.6% | 15.8% |
| CCNC(=O)CCP(=O)(CCC(=O)NCC)CCC(=O)NCC | 7.25% | -3.05% | 3.9% | -4.35% | -6.7% | 6% |
| O=COC1CCCCCC1 | -8.55% | -28.9% | -11.1% | 7.9% | -5.9% | 12.9% |
| CC[N+](C)(CC)CCOc1nc2c(c(=O)n(C)c(=O)n2C)n1C | -9.5% | -6.85% | -6.05% | 5.25% | -22.5% | -2.65% |
| COc1ccc(/C=N/N2CN(C(C)C(=O)O)B(N(CCO)CCO)N=C2N)cc1OC (stereo not given) | 15.2% | 5.3% | 7.55% | 20.9% | 7.65% | 20.9% |
| COC(=O)C(CO)NC(=O)C(CSC(c1ccccc1)(c1ccccc1)c1ccccc1)NC(=O)OCc1ccccc1 (stereo not given) (Cbz-Cys(Trt)-Ser-OMe; configuration not given here) | 76.2% (active) | 68.7% | 78.8% (active) | 78% (active) | 67.2% | 84.2% (active) |
